The panel holds about 83,000 compounds, 20% with a hit somewhere; the sample as a whole holds those more often.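 Interpretation: 100, growth as untreated; towards 0, rising growth inhibition; 0, no net growth; 0 to -100, cell death. Compounds scoring below 10 were considered active.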 Values without a mark were called inactive. Activity calls are given as the source filed them.
These compounds were tested on NCI-H460 lung (assay: NCI-60 one-dose screen, 48 h (100 = growth as untreated, 0 = no growth, -100 = all killed)). Conditions: 10 µM.

Row | Structure (SMILES) | growth
1 | NS(=O)(=O)Oc1ccc(-c2ccc3sccc3c2)cc1 | 103%
2 | C=C(C)[C@@H]1CC[C@]2(COCCC#N)CC[C@]3(C)[C@H](CC[C@@H]4[C@@]5(C)Cc6c([nH]c7ccccc67)C(C)(C)[C@@H]5CC[C@]43C)[C@@H]12 | 84.9%
3 | O=S(=O)(Oc1ccc(-c2ccc3sccc3c2)cc1)c1ccc(F)cc1 | 103%
4 | Cc1nn(-c2ccccc2)c2nc(Cl)c(C=O)c(-c3ccccc3)c12 | 94%
5 | Cc1ccc(S(=O)(=O)N/N=C2\CCCc3ccccc32)cc1 | 96.7%
6 | COc1ccc(-c2cc(-c3ccc(OC)c(OC)c3)nc(SCCCC(=O)NO)n2)cc1 | -4.97% (active)
7 | CC(C)C[C@H](NC(=O)Cn1cccc(CNC(=O)c2ccccc2)c1=O)B(O)O | 27.8%
8 | CC[C@@H](C(=O)[C@@H](C)[C@@H](O)[C@H](C)[C@@H]1O[C@@H]([C@@H](CC)C(=O)O)CC[C@@H]1C)C1O[C@]2(C=CC(=O)[C@]3(CC[C@@](C)([C@H]4CC[C@](O)(CC)[C@H](C)O4)O3)O2)[C@H](C)C[C@@H]1C (stereo partly specified) | 23.8%
9 | CCOC(=O)/C(=C(\C)N)C1CC(=O)NC1=O (stereo unspecified) | 101%
10 | COc1cc(-c2nn(-c3cccc(NC(=O)CCNc4ccc(N5CCOCC5)cc4)c3)cc2-c2ccncc2)ccc1Cl | 4.77% (active)
11 | CC(=O)N[C@H](C(=O)N[C@@H](CCCNC(=N)N)C(=O)N[C@@H](CCCCN)C(=O)N[C@@H](CCCNC(=N)N)C(=O)N[C@]1(C)CCCCCC/C=C\CCC[C@@](C)(C(=O)N[C@@H](CCCNC(=N)N)C(=O)N[C@@H](CCC(=O)O)C(=O)N[C@@H](CC(C)C)C(=O)N[C@H](C(=O)N[C@@H](CCC(=O)O)C(N)=O)C(C)C)NC(=O)[C@H](CCC(N)=O)NC(=O)[C@H](CC(C)C)NC(=O)[C@H](CC(C)C)NC(=O)[C@H](CCCNC(=N)N)NC(=O)[C@H](CCCNC(=N)N)NC(=O)[C@H](CC(C)C)NC1=O)C(C)C | -9.29% (active)
12 | O=C1c2ccccc2C(=O)c2c1ccc1c(=O)n(-c3ccccc3C(F)(F)F)nnc21 | 5.82% (active)
13 | Cc1c(Cl)cccc1NC(=O)CCCl | 102%
14 | COc1cc(-c2csc(NC(=O)Nc3cc(C(F)(F)F)cc(C(F)(F)F)c3)n2)cc(OC)c1OC | 10.9%
15 | Nc1ccn(Cc2nnc(CCC(=O)c3nc4ccccc4[nH]3)o2)c(=O)n1 | 34.6%
16 | O=C1C=C(Nc2cccc(Br)c2)c2ccccc2C1=O | 12.7%
17 | COc1cccc(N=Nc2cccc(OC)c2)c1 | 103%
18 | C=CCN(CC=C)C(=O)[C@H](CC)[C@@H]1CC[C@@H](C)[C@@H]([C@H](C)[C@@H](O)[C@@H](C)C(=O)[C@H](CC)C2O[C@]3(C=C[C@@H](O)[C@]4(CC[C@@](C)([C@H]5CC[C@](O)(CC)[C@H](C)O5)O4)O3)[C@H](C)C[C@@H]2C)O1 (stereo partly specified) | 3.23% (active)
19 | O=C1/C=C/[C@@H](O)[C@@H]2C[C@@H](O)C[C@H]2/C=C/CCC[C@@H](C(F)(F)F)O1 | 104%
20 | CC[C@@H](C(=O)[C@@H](C)[C@@H](O)[C@H](C)[C@@H]1O[C@@H]([C@@H](CC)C(=O)N(CC)CC)CC[C@@H]1C)C1O[C@]2(C=CC(=O)[C@]3(CC[C@@](C)([C@H]4CC[C@](O)(CC)[C@H](C)O4)O3)O2)[C@H](C)C[C@@H]1C (stereo partly specified) | 18.5%
21 | O=S(=O)(O)c1ccc(Cl)cc1 | 103%
22 | CCN(CC)CCOc1cccc2c1C(=O)c1ccccc1C2=O | 101%
23 | CC[C@@H]1NC(=O)[C@H]([C@H](O)[C@H](C)C/C=C/c2ccc(CN3C(=O)CCCC3=O)cc2)N(C)C(=O)[C@H](C(C)C)N(C)C(=O)[C@H](CC(C)C)N(C)C(=O)[C@H](CC(C)C)N(C)C(=O)[C@@H](C)NC(=O)[C@H](C)NC(=O)[C@H](CC(C)C)N(C)C(=O)[C@H](C(C)C)NC(=O)[C@H](CC(C)C)N(C)C(=O)CN(C)C1=O | 71.2%
24 | O=C(Nc1ccc(NS(=O)(=O)c2ccc(F)cc2)cc1)C12CC3CC(CC(C3)C1)C2 | 101%
25 | C/C(=N\O)c1ccc(NC(=O)CSc2nnc(-c3ccccc3)n2-c2ccccc2)cc1 | 66.7%
26 | CC(=O)Nc1ccc2c(c1)C(=O)c1cccc(C(=O)O)c1-2 | 98.1%
